Reference: the supplement of paper PMC12024424
Where a name gives a salt, the structure may show the parent alone.

Test system: Staphylococcus aureus Sa2 (MRSA, cystic fibrosis isolate)
Test: growth reduction vs untreated control (OD550); higher = stronger antibacterial activity
Conditions: 0.1 mM; 24 h
Procedure: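 Single-dose screen of the MedChem Express Drug Repurposing Library (0.1 mM, 1% DMSO) against planktonic MRSA S. aureus Sa2 (CF isolate) in TSB in 96-well plates, 37 °C aerobic, 24 h. Assays were run in triplicate and repeated twice.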

Q: How did the growth reduction turn out when Oc1c(Br)cc(Br)c2cccnc12 [Broxyquinoline] was run?
A: 100%

Q: For CN[C@H]1CN(c2ccc3c(=O)c(C(=O)O)cn(-c4nccs4)c3n2)C[C@@H]1OC [Voreloxin (Hydrochloride)], which growth reduction is on record?
A: 100%

Q: How did the growth reduction turn out when O=C(NC[C@H]1CN(c2ccc(N3CCOCC3=O)cc2)C(=O)O1)c1ccc(Cl)s1 [Rivaroxaban] was run?
A: 100%

Q: For C[C@@H](NCCCc1cccc(C(F)(F)F)c1)c1cccc2ccccc12 [Cinacalcet (hydrochloride)], which growth reduction is on record?
A: 100%

Q: With Cc1ccc(C(=O)c2cc(O)c(O)c([N+](=O)[O-])c2)cc1 [Tolcapone] as the molecule, how does the growth reduction read?
A: 100%

Q: How did the growth reduction turn out when CC1(C)CCC2=C(O1)c1ccccc1C(=O)C2=O [β-Lapachone] was run?
A: 100%

Q: Cc1noc(-c2ccc(-c3ccc(C4(C(=O)O)CC4)cc3)cc2)c1NC(=O)O[C@H](C)c1ccccc1 was tested. Which growth reduction did it give?
A: 100%

Q: Which growth reduction does the source give for CCN(CC)CC#CCOC(=O)C(O)(c1ccccc1)C1CCCCC1 (stereo not given) [Oxybutynin (chloride)] here?
A: 94.3%

Q: For NCCCC[C@H](NC(=O)[C@@H](NC(=O)[C@H](Cc1c[nH]c2ccccc12)NC(=O)[C@H](CCCCN)NC(=O)[C@H](CCCCN)NC(=O)[C@H](Cc1c[nH]c2ccccc12)NC(=O)[C@H](Cc1c[nH]c2ccccc12)NC(=O)[C@H](CCCCN)NC(=O)[C@@H](N)CCCCN)C(c1ccccc1)c1ccccc1)C(N)=O, which growth reduction is on record?
A: 100%

Q: How did the growth reduction turn out when CCCCCCCCCCCCN1CCCCCC1=O [Laurocapram] was run?
A: 100%

Q: Which growth reduction does the source give for CCCCCCNC(=O)n1cc(F)c(=O)[nH]c1=O [Carmofur] here?
A: 100%

Q: How did the growth reduction turn out when CCC[C@H](Oc1cc(C)c(-n2cc(C(F)(F)F)cn2)c(C)c1)c1ccc(C(=O)NCCC(=O)O)cc1 was run?
A: 100%

Q: For CC1=CC(=O)c2ccccc2C1=O [Menadione], which growth reduction is on record?
A: 96.7%

Q: Which growth reduction does the source give for CC(=O)Oc1cccc2c1C(=O)c1c(OC(C)=O)cc(C(=O)O)cc1C2=O [Diacerein] here?
A: 93.4%

Q: With CCc1cc(F)c2nc(N3CCC(NC4CCOCC4)CC3)c(-c3nc(C)no3)c(C)c2c1 as the molecule, how does the growth reduction read?
A: 100%

Q: COc1cc(NCc2ccc3nc(N)nc(N)c3c2C)cc(OC)c1OC [Trimetrexate] was tested. Which growth reduction did it give?
A: 90.4%

Q: CC(/C=C/C=C(\C)C(=O)O)=C\C=C\C=C(C)\C=C\C=C(/C)C(=O)O [Transcrocetin meglumine salt] was tested. Which growth reduction did it give?
A: 100%

Q: How did the growth reduction turn out when CN1CCCC(CC2c3ccccc3Sc3ccccc32)C1 (stereo not given) [Metixene hydrochloride hydrate] was run?
A: 100%

Q: How did the growth reduction turn out when CC1(C)CCC(C)(C)c2cc(Cn3cccn3)c(/C=C/c3ccc(C(=O)O)cc3)cc21 [Palovarotene] was run?
A: 100%

Q: How did the growth reduction turn out when COc1cc(/C=C/c2ccc(O)cc2)cc(OC)c1 [Pterostilbene] was run?
A: 99.9%

Q: For O=C(Nc1ncc(SCCN2CCCC2)s1)[C@]1(c2ccc(S(=O)(=O)C3CC3)cc2)C[C@H]1C1CCCCC1 [Globalagliatin], which growth reduction is on record?
A: 100%

Q: How did the growth reduction turn out when COc1cc([C@H]2C(C#N)=C(N)Oc3c2ccc(N)c3N)cc(Br)c1OC [Crolibulin] was run?
A: 98.1%

Q: Which growth reduction does the source give for c1cn2cc(-c3ccc4cn[nH]c4c3)nc(Nc3ccc(N4CCOCC4)cc3)c2n1 [Entospletinib] here?
A: 100%

Q: Which growth reduction does the source give for CCCCCCCCCCCC[N+](C)(C)CCOc1ccccc1 [Domiphen (bromide)] here?
A: 100%

Q: With C#C[C@]1(O)CC[C@H]2[C@@H]3CCc4cc(OC)ccc4[C@H]3CC[C@@]21C [Mestranol] as the molecule, how does the growth reduction read?
A: 92.6%

Q: How did the growth reduction turn out when O=c1oc2ccccc2c(O)c1Cc1c(O)c2ccccc2oc1=O [Dicoumarol] was run?
A: 100%

Q: How did the growth reduction turn out when CC1=C(/C=C/C(C)=C/C=C/C(C)=C/C(=O)Nc2ccc(O)cc2)C(C)(C)CCC1 [Fenretinide] was run?
A: 100%

Q: Which growth reduction does the source give for COc1cc(C(=O)NS(=O)(=O)c2ccccc2C)ccc1Cc1cn(C)c2ccc(NC(=O)OC3CCCC3)cc12 [Zafirlukast] here?
A: 100%

Q: With Cc1ccc(C(=O)N(CCCN)[C@@H](c2oc3cc(Cl)ccc3c(=O)c2Cc2ccccc2)C(C)C)cc1 as the molecule, how does the growth reduction read?
A: 100%

Q: Which growth reduction does the source give for Cn1cc(-c2ccncc2)c(-c2ccc(OCc3ccc4ccccc4n3)cc2)n1 [Mardepodect] here?
A: 100%

Q: How did the growth reduction turn out when Cc1ccc(Sc2ccccc2N2CCNCC2)c(C)c1 [Vortioxetine (hydrobromide)] was run?
A: 100%

Q: CC/C(=C(\c1ccccc1)c1ccc(OCCN(C)C)cc1)c1ccccc1 [Tamoxifen (Citrate)] was tested. Which growth reduction did it give?
A: 100%

Q: How did the growth reduction turn out when NC(=O)N1CCC(CC(=O)N2CCC([C@H]3c4ncc(Br)cc4CCc4cc(Cl)cc(Br)c43)CC2)CC1 [Lonafarnib] was run?
A: 94.3%

Q: With COC1=C(OC)C(=O)C(CCCCCCCCCC[P+](c2ccccc2)(c2ccccc2)c2ccccc2)=C(C)C1=O [Mitoquinone (mesylate)] as the molecule, how does the growth reduction read?
A: 100%

Q: Which growth reduction does the source give for Cn1cc(-c2ccncc2)c(-c2ccc(OCc3ccc4ccccc4n3)cc2)n1 [Mardepodect (hydrochloride)] here?
A: 100%

Q: CCCCCCCCc1ccc(CCC(N)(CO)CO)cc1 [Fingolimod (hydrochloride)] was tested. Which growth reduction did it give?
A: 100%

Q: With C[C@H]1Cc2c([nH]c3cc(Cl)c(F)cc23)[C@@]2(N1)C(=O)Nc1ccc(Cl)cc12 [Cipargamin] as the molecule, how does the growth reduction read?
A: 100%

Q: Which growth reduction does the source give for O=C(NCc1ccc(Oc2ccccc2)cc1)c1nc(-c2cc(Br)c(O)c(Br)c2)no1 here?
A: 95.3%

Q: For C#C[C@]1(OC(C)=O)CC[C@H]2[C@@H]3CCC4=C[C@@H](OC(C)=O)CC[C@@H]4[C@H]3CC[C@@]21C [Ethynodiol diacetate], which growth reduction is on record?
A: 92.7%

Q: For CC(C)=CCC/C(C)=C/CC/C(C)=C/CSc1ccccc1C(=O)O [Salirasib], which growth reduction is on record?
A: 100%
